Source: PubChem BioAssay (Tox21)
Inconclusive results are not listed. A call without a number means that no potency is given here. Values without a mark were called inactive. The source made the active and inactive calls. Calls follow the shape of the full dose curve.

Assay: p53 small molecule agonists, cell-based qHTS assay with rat liver microsomes: qHTS cell viability counter screen (AID 1963580); also: nearly all actives have a fitted effect of over 45% in size
Conditions: p53RE-bla HCT-116 + rat microsomes, ATP viability, 16 h; series mostly up to 66 µM
Text: National Center for Advancing Translational Sciences [NCATS]
Division of Preclinical Innovation [DPI]
U.S. Environmental Protection Agency [EPA]
National Institutes of Environmental Health Sciences [NIEHS]
National Toxicology Program [NTP]
U.S. Food and Drug Administration [FDA]
p53, a tumor suppressor protein, is activated following cellular insult, including DNA damage and other cellular stresses. The activation of p53 regulates cell fate by inducing DNA repair, cell cycle arrest, apoptosis, or cellular senescence. The activation of p53, therefore, is a good indicator of DNA damage and other cellular stresses. The CellSensor p53RE-bla HCT-116 cell line contains a stably integrated beta-lactamase reporter gene under control of the p53 response elements. The activation of the reporter gene under culture conditions can be detected by fluorescence intensity. This cell line was used to screen the Tox21 10K compound library in the condition of presence of rat liver microsomes and to identify agonists that activate the p53 signaling pathway after in vitro metabolic activation (Ooka et al., Archive of Toxicology 96:1975-1987, 2022). The cytotoxicity of the Tox21 compound library against the p53 RE-bla HCT-116 cell line was tested in parallel by measuring the intra cellular ATP content in the same wells.
Tox21 Assay Protocol Summary:
The p53RE-bla cells were dispensed at 4,000cells/3ul/well in 1536-well black-clear bottom plates. After the assay plates were incubated at 37 C, 5% CO2 incubator for 5 hours, 23 nL of compounds dissolved in DMSO, positive controls or DMSO only was transferred to the assay plate. Following compound addition, 3 uL of rat liver microsomes (Molecular Toxicology, Boone, NC) at final concentration of 0.5 mg/mL and 1uL of B-Nicotinamide adenine dinucleotide 2'-phosphate (NADPH) at final concentration of 0.5 mg/mL were transferred to the assay plate. The plates were incubated at 37 C for 16 hours. 1 uL of LiveBLAzer detection mixture was added to each well and the plates were incubated at room temperature in the dark for 2 h. Fluorescence intensity at 460 and 530 nm emission and 405 nm excitation were measured by an Envision plate reader. For cell viability readout that measures cytotoxicity, 4 ul/well of CellTiter-Glo reagent was added into the assay plates using a Flying Reagent Dispenser. After 30 min incubation at room temperature, the luminescence intensity in the plates was measured using a ViewLux plate reader.

With CC(c1ccc(O)cc1)(c1ccc(O)cc1)c1ccc(O)cc1 as the compound, how does the Potency read?
The Potency was “inactive”.

For C=C(C)[C@H]1CN[C@H](C(=O)O)[C@H]1CC(=O)O, which Potency is on record?
The Potency was “inactive”.

For CC1(C(=O)Nc2ccc(O)c(Cl)c2Cl)CCCCC1, which Potency is on record?
Its Potency is “inactive”.

Which Potency does the source give for Cc1cc2c3c(c1)C(c1ccccc1)=N[C@@H](NC(=O)c1ccncc1)C(=O)N3CC2 here?
The Potency was “inactive”.

With C[N+](C)=CCl as the compound, how does the Potency read?
The Potency was “inactive”.

Which Potency does the source give for CCCCCCCC(=O)Cl here?
The Potency was “inactive”.

Which Potency does the source give for COC(=O)/C=C(\C)OP(=O)(OC)OC here?
The Potency was “inactive”.

Which Potency does the source give for CCCCCCCCCC(=O)O[C@H]1CC[C@H]2[C@@H]3CCC4=CC(=O)CC[C@@H]4[C@H]3CC[C@]12C here?
The Potency was “inactive”.

For CNC(=O)O/N=C(\C)SC, which Potency is on record?
Its Potency is “inactive”.

For CC(C)(C)c1cc([N+](=O)[O-])cc(C(C)(C)C)c1O, which Potency is on record?
The Potency was “inactive”.

For COc1ccc2[nH]cc(CCN(C(C)C)C(C)C)c2c1, which Potency is on record?
The Potency was “inactive”.

Which Potency does the source give for Oc1ccc(C2(c3ccc(O)cc3)CCCCC2)cc1 here?
The Potency was “inactive”.

For CC(Cc1ccc(C(C)(C)C)cc1)CN1C[C@@H](C)O[C@@H](C)C1 (stereo not given in full), which Potency is on record?
The Potency was “inactive”.

For ClCCCCBr, which Potency is on record?
Its Potency is “inactive”.

For Cc1ccccc1C(=O)Nc1cccc(OC(C)C)c1, which Potency is on record?
The Potency was “inactive”.

Which Potency does the source give for CC(C)[C@H](C(=O)OC(C#N)c1cccc(Oc2ccccc2)c1)c1ccc(OC(F)F)cc1 (stereo not given in full) here?
Its Potency is “inactive”.

With CCOC(=O)N(C)C(=O)CSP(=S)(OCC)OCC as the compound, how does the Potency read?
The Potency was “inactive”.

Which Potency does the source give for C#CC(O)(C=CCl)CC (stereo not given) here?
Its Potency is “inactive”.

For CCOP(=S)(OCC)Oc1ncn(-c2ccccc2)n1, which Potency is on record?
Its Potency is “inactive”.

For C[C@@H](N)[C@@H](O)c1ccccc1, which Potency is on record?
The Potency was “inactive”.

Which Potency does the source give for CCC1(C2=NCCN2)Cc2ccccc2O1 (stereo not given) here?
The Potency was “inactive”.

For CCCCCCCCCCCCCCC(Br)C(=O)O (stereo not given), which Potency is on record?
The Potency was “inactive”.

With O=C(O)c1ccc2[nH]cc(CCCCN3CC=C(c4ccccc4)CC3)c2c1 as the compound, how does the Potency read?
Its Potency is “inactive”.

Which Potency does the source give for BrCC(Br)(Br)Br here?
Its Potency is “inactive”.

Which Potency does the source give for NS(=O)(=O)C(F)(F)C(F)(F)C(F)(F)C(F)(F)C(F)(F)C(F)(F)C(F)(F)C(F)(F)F here?
The Potency was “inactive”.

With O=[N+]([O-])c1c2ccccc2cc2ccccc12 as the compound, how does the Potency read?
The Potency was “inactive”.

Which Potency does the source give for O=C(NC(=O)c1c(F)cccc1F)Nc1cc(Cl)c(Oc2ncc(C(F)(F)F)cc2Cl)c(Cl)c1 here?
The Potency was “inactive”.

For CNC(=O)Oc1cc(C)c(SC)c(C)c1, which Potency is on record?
The Potency was “inactive”.

With C=CCOC(C)=O as the compound, how does the Potency read?
The Potency was “inactive”.

Which Potency does the source give for CC(=O)/C=C/c1ccc2c(c1)OCO2 here?
Its Potency is “inactive”.

Which Potency does the source give for CCCCC(CC)COC(=O)c1ccccc1C(=O)OCC(CC)CCCC (stereo not given) here?
The Potency was “inactive”.

For Cc1ccc2nc3sc(=O)sc3nc2c1, which activity change, negative = cytotoxicity is on record?
The activity change, negative = cytotoxicity was -3.16% [at 13.5 µM].

With C[C@]12Cc3nonc3C[C@@H]1CC[C@@H]1[C@@H]2CC[C@@]2(C)[C@H]1CC[C@]2(C)O as the compound, how does the Potency read?
The Potency was “inactive”.

For Nc1nc(N)nc(N)n1, which Potency is on record?
Its Potency is “inactive”.

With Cc1cnc2c(C(=O)O)c(Cl)ccc2c1 as the compound, how does the Potency read?
Its Potency is “inactive”.

For O=C(O)/C=C\C(=O)O, which Potency is on record?
Its Potency is “inactive”.

Which Potency does the source give for O=[N+]([O-])c1ccc2ccc3cccc4ccc1c2c34 here?
The Potency was “inactive”.

For CCOC(=O)CCN(SN(C)C(=O)Oc1cccc2c1OC(C)(C)C2)C(C)C, which Potency is on record?
Its Potency is “inactive”.

Which Potency does the source give for CC(O)(CS(=O)(=O)c1ccc(F)cc1)C(=O)Nc1ccc(C#N)c(C(F)(F)F)c1 (stereo not given) here?
Its Potency is “inactive”.

For Cc1cc(C)c(C(=O)P(=O)(C(=O)c2c(C)cc(C)cc2C)c2ccccc2)c(C)c1, which Potency is on record?
The Potency was “inactive”.
